In the library only some 7.7% were active in any assay of this set; here they are far more common.
RE007 growth inh: qHTS Assay for Inhibitors of the HIV-1 protein Vpr | Potency, µM (top dose mostly 92.2 µM), without a hit: at the top dose activity change, negative = less growth, actives largely listed as inhibitors | S. pombe RE007 Vpr strain, BacTiter-Glo ATP luminescence, 24 h | actives 0.21% (n = 360,000) | AID 651644, 2012; active = well fitted falling curve with a large enough effect; inconclusive = small, poorly fitted or top-dose-only effect; inactive = no such curve, though single readings can be large or run the other way; note: potency is the fitted concentration of half-maximal effect; nearly all actives have a fitted effect of over 50% in size
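Fission yeast strain RE007, carrying one chromosomally integrated HIV-1 vpr copy, was seeded at OD 0.01 in PMG+AL medium with 23 nL pinned compound. After 24 h at 30 °C and 99% humidity, viability was read by BacTiter-Glo luminescence.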
HCMV antiviral: qHTS Assay for inhibitors of the human cytomegalovirus (HCMV); HFF cells, HCMV-luciferase reporter, 72 h; hits give low values; activity change, negative = inhibition, % at 57.5 µM; actives 4.5% (n = 410,000); in the data active = activity change below about -60%; inconclusive = no clear call, values can overlap the other calls; inactive = above about -39%
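Two-dose cell screen: HFF monolayers treated with compounds and infected with luciferase-expressing HCMV at 1 PFU/cell, 72 h at 37C, then lysed for luciferase measurement.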
FMDV antiviral: High Throughput Screening for Foot and Mouth Disease Virus Antivirals; FMDV antiviral cell-based qHTS; Potency, µM (series often up to 57.9 µM), inactives show at the top dose activity change, negative = inhibition, most hits filed as inhibitors; actives 1.2% (n = 410,000); calls by dose curve; tested in HEK293T cells; note: read-out not given here; potency is the fitted concentration of half-maximal effect; nearly all actives have a fitted effect of over 45% in size
Giardia FBPA inh: qHTS Assay for Inhibitors of Fructose-1,6-bisphosphate Aldolase from Giardia Lamblia | Potency, µM (titrated, usually from 59.6 µM), without a hit: at the highest dose activity, negative = inhibition, actives largely listed as inhibitors | actives 0.71% (n = 290,000) | purified Giardia FBPA | AID 2451, 2010; note: potency is the fitted concentration of half-maximal effect; nearly all actives have a fitted effect of over 55% in size
Target sequence (A8B2U2 whole entry, looked up): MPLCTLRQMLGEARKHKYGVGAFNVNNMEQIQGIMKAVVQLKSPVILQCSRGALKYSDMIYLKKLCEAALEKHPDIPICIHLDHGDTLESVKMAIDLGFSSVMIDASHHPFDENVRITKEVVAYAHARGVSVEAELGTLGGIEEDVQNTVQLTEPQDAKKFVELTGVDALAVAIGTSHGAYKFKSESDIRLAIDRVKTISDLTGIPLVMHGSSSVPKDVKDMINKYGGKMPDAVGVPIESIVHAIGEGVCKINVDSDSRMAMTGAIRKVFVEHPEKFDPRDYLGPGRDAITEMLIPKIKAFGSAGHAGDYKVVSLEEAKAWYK
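Giardia FBPA (40 nM reagent) was preincubated 10 min at RT with compound (up to 57.5 uM final), then substrate plus GAPDH/TPI/NAD/arsenate coupling system with diaphorase/resazurin was added; resorufin fluorescence (525/598 nm) was read after 20 min.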
Sm TGR block: qHTS Assay for the Inhibitors of Schistosoma Mansoni Peroxiredoxins | Schistosoma mansoni thioredoxin glutathione reductase (TGR), Q962Y6 | purified TGR, DTNB reduction, TNB absorbance 405 nm | Potency, µM (top dose mostly 114 µM), for inactives: at the top dose activity change, negative = inhibition, most hits filed as inhibitors | actives 3% (n = 360,000); note: potency is the fitted concentration of half-maximal effect; nearly all actives have a fitted effect of over 60% in size
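First, TGR (20 nM dispensed) and NADPH were mixed with compound. Second, a 15 min room-temperature incubation followed. Third, further NADPH and then DTNB were added to start the reaction. Finally, TNB absorbance was monitored kinetically.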
Tb PYK inh: qHTS of Trypanosoma Brucei Inhibitors. pyruvate kinase (Trypanosoma brucei), Q57TT1. Potency, µM (titrated, usually from 76.8 µM), for inactives: top-dose activity, negative = inhibition, actives largely listed as inhibitors. AID 624173, 2012. TbPYK enzyme, Kinase-Glo Plus ATP luminescence, 45 min. actives 0.12% (n = 410,000); note: potency is the fitted concentration of half-maximal effect; nearly all actives have a fitted effect of over 50% in size
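TbPYK + substrate in 50 mM TEA pH 7.2, 100 mM KCl, 10 mM MgCl2, 0.05% BSA, 0.01% Tween-20; cpd pinned; ADP 130 uM final; 45 min RT; Kinase-Glo Plus 10 min; luminescence endpoint.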
* marks the source's active call; other numbers are inactive results; ! = not active in a repeat. Unless noted, calls come from the whole dose curve; as a rule, active = well fitted curve in the direction sought with a large enough effect; inconclusive = small, poorly fitted or top-dose-only effect, or another doubt; inactive = no such curve, though single readings can be large; an effect the other way counts as inactive or inconclusive. % is set by controls: 0 for no effect and ±100 for the full control effect.

COc1cc(-c2nnc(SCCOc3cc(C)cc(C)c3)o2)cc(OC)c1OC was read as HCMV antiviral 0, FMDV antiviral -13%, Sm TGR block 35µM* and Tb PYK inh -4%.
`Cc1nc2ccc([N+](=O)[O-])cc2nc1C` gave RE007 growth inh 4%, HCMV antiviral 16, FMDV antiviral -6%, Giardia FBPA inh 5%, Sm TGR block 4% and Tb PYK inh 0%.
Cc1cccc(N2CCN(C(=O)C3CCN(c4ncnc5c4nc4n5CCCCC4)CC3)CC2C)c1 (stereo not given) was read as RE007 growth inh -22%, HCMV antiviral -96*!, FMDV antiviral 32µM*, Giardia FBPA inh 6%, Sm TGR block -6% and Tb PYK inh 4%.
Screening Cc1cccc2c1-c1sc(C(=O)NCCCN3CCN(c4cccc(Cl)c4)CC3)cc1CO2 returned HCMV antiviral -75*, FMDV antiviral -32%, Sm TGR block 0% and Tb PYK inh 0%.
For Cc1ccc(S(=O)(=O)c2nc(S(C)(=O)=O)sc2N2CCC(C)CC2)cc1 the results were RE007 growth inh 1%, HCMV antiviral -36, FMDV antiviral 18%, Sm TGR block 1.8µM* and Tb PYK inh 5%.
`COc1ccccc1-c1cc(C(=O)N/N=C/c2ccc(C)o2)c2ccccc2n1` gave RE007 growth inh -15%, HCMV antiviral -25, FMDV antiviral -16%, Giardia FBPA inh 3%, Sm TGR block -36% and Tb PYK inh 0%.
`COc1ccc(-c2cc(C(=O)Nc3ccc(C)c(C)c3)no2)cc1` gave RE007 growth inh -6%, HCMV antiviral 26, FMDV antiviral -21%, Giardia FBPA inh -1%, Sm TGR block 16% and Tb PYK inh 3%.
`COc1ccc(Cl)cc1C(=O)Nc1ccc2nc(Nc3cccc(Cl)c3)cc(C)c2c1` gave HCMV antiviral inconclusive, FMDV antiviral inconclusive, Sm TGR block -2% and Tb PYK inh 0%.
For CC(C)c1ccc(NC(=O)C2Cc3c(-c4ccccc4Oc4ccccc4)ccnc3O2)cc1 (stereo not given) the results were RE007 growth inh 0%, HCMV antiviral -61*, FMDV antiviral -18% and Tb PYK inh -6%.
`COc1ccc2ccccc2c1/C=N/Nc1cccc(C(=O)O)c1` gave RE007 growth inh -9%, HCMV antiviral 28, FMDV antiviral 12%, Giardia FBPA inh -9%, Sm TGR block -26% and Tb PYK inh -5%.
Screening COc1ccc(CCNC(=O)CSC(=O)c2ccccc2)cc1OC returned RE007 growth inh 9%, HCMV antiviral -60*, FMDV antiviral -14%, Giardia FBPA inh -5%, Sm TGR block -27% and Tb PYK inh -1%.
Cc1csc(NC(=O)c2ccco2)n1 was read as RE007 growth inh -18%, HCMV antiviral -84*, FMDV antiviral 21%, Giardia FBPA inh 7%, Sm TGR block 21% and Tb PYK inh -3%.
`CC(C)(CO)NCc1cccc(OCc2ccc(Cl)cc2)c1` gave RE007 growth inh -23%, HCMV antiviral inconclusive, FMDV antiviral -7%, Giardia FBPA inh -9%, Sm TGR block 2% and Tb PYK inh -7%.
`Cc1c(C(=O)OCC(C)C)[nH]c2c1C(=O)CC(c1ccco1)C2` (stereo not given) gave RE007 growth inh -8%, HCMV antiviral -77*, FMDV antiviral 0%, Giardia FBPA inh -10%, Sm TGR block inconclusive and Tb PYK inh -8%.
Screening Cc1cc(C(=O)CN2C(=O)c3ccccc3S2(=O)=O)c(C)n1CC1CCCO1 (stereo not given) returned RE007 growth inh 40%, HCMV antiviral -100*, FMDV antiviral 0.28µM*, Giardia FBPA inh 0%, Sm TGR block -30% and Tb PYK inh 1%.
Screening Cc1cccc(C)c1NS(=O)(=O)c1ccc(-c2cnc(C3CC3)o2)cc1 returned RE007 growth inh -8%, FMDV antiviral inconclusive, Sm TGR block 3% and Tb PYK inh -13%.
`Cc1ccc(Cl)cc1-n1ncc2c(NC3CCCCC3)ncnc21` gave HCMV antiviral -78*, FMDV antiviral inconclusive, Sm TGR block 4% and Tb PYK inh 0%.
`Cc1nc(CC(=O)c2ccc(O)cc2O)cs1` gave RE007 growth inh -2%, HCMV antiviral 17, FMDV antiviral 43%, Giardia FBPA inh 0%, Sm TGR block 1% and Tb PYK inh inconclusive.
Screening CN(C)c1ccc2nc3ccc(=O)cc-3sc2c1 returned RE007 growth inh 45µM*, HCMV antiviral -78*, FMDV antiviral 75% and Tb PYK inh inconclusive.
Screening Cc1ccc(CNC(=O)CS(=O)(=O)Cc2nc(-c3ccccc3C)oc2C)cc1 returned HCMV antiviral -61*, FMDV antiviral -10%, Sm TGR block 2% and Tb PYK inh -1%.
`O=C(Nc1ccc(N2CCCCC2)cc1)c1cccnc1` gave RE007 growth inh -8%, HCMV antiviral 29, FMDV antiviral 49%, Giardia FBPA inh -6%, Sm TGR block -20% and Tb PYK inh -9%.
For CCn1nc(C)cc1C(=O)NCC1CCC2(CCN(Cc3ccccc3F)CC2)O1 (stereo not given) the results were FMDV antiviral 0%.
For Clc1ccc(-n2cnnn2)cc1 the results were RE007 growth inh 9%, HCMV antiviral 6, FMDV antiviral 18%, Giardia FBPA inh 6%, Sm TGR block 4% and Tb PYK inh 8%.
COc1ccc(N2CCC(CNC(=O)Nc3ccc(OC)cc3OC)C2)cc1 (stereo not given) was read as RE007 growth inh 9%, HCMV antiviral -80*, FMDV antiviral -17%, Giardia FBPA inh inconclusive, Sm TGR block 45µM* and Tb PYK inh -22%.
`COc1ccc(CN2CC(C(=O)NCc3cccc(OC)c3)CC2=O)cc1` (stereo not given) gave RE007 growth inh 0%, HCMV antiviral -105*, FMDV antiviral -11%, Giardia FBPA inh 10%, Sm TGR block -1% and Tb PYK inh 3%.
`Cc1ccc2nc3cc([N+](=O)[O-])cc([N+](=O)[O-])c3cc2c1` gave RE007 growth inh inconclusive, HCMV antiviral 57, FMDV antiviral inconclusive, Giardia FBPA inh -16%, Sm TGR block 2.5µM* and Tb PYK inh -3%.

Screening results: PubChem, National Center for Advancing Translational Sciences (NCATS)
